Laboratory results taken from PubChem BioAssay (NCI).
The panel holds about 79,000 compounds, 15% with a hit somewhere; the sample as a whole holds those more often. Unmarked numbers belong to inactive results. Active and inactive are the calls of the source. Rule as the data show it: active = growth inhibition above about 70%; inactive = the rest.

Tests used:
[1] = NCI Yeast Anticancer Drug Screen. Data for the wt2 strain (AID 169);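 also: 0% = growth of vehicle-treated yeast cultures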; conditions: S. cerevisiae wt2 strain growth inhibition, stronger effect = higher value
How it was run: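 The panel's yeast strains carry defined changes in DNA repair or cell cycle genes. Each strain is grown with compound, and growth loss is scored relative to vehicle.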

[2] = NCI Yeast Anticancer Drug Screen. Data for the mlh1 strain (AID 171);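 also: 0% = growth of vehicle-treated control cultures of the same strain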; conditions: S. cerevisiae mlh1 strain growth inhibition, stronger effect = higher value
How it was run: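 Inhibition values reflect reduced yeast growth in the presence of compound, referenced to vehicle controls, using a strain chosen for its alteration in DNA repair or cell cycle control.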

[3] = NCI Yeast Anticancer Drug Screen. Data for the sgs1 strain (AID 173);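 also: 0% = growth of vehicle-only control cultures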; conditions: S. cerevisiae sgs1 mutant, stronger effect = higher value
How it was run: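 Vehicle-treated cultures served as reference for growth inhibition of a yeast strain altered in DNA damage repair or cell cycle control after compound exposure.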

[4] = NCI Yeast Anticancer Drug Screen. Data for the mlh1 rad18 strain (AID 175); conditions: S. cerevisiae mlh1 rad18 strain growth inhibition, stronger effect = higher value
How it was run: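 Inhibition values reflect reduced growth of mutant yeast versus vehicle-treated controls following compound exposure; the mutations affect DNA damage repair.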

[5] = NCI Yeast Anticancer Drug Screen. Data for the rad18 strain (AID 177); conditions: S. cerevisiae rad18 mutant growth inhibition, stronger effect = higher value
How it was run: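 Steps: expose repair-mutant yeast to compound; measure growth; express as inhibition relative to vehicle control.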

[6] = NCI Yeast Anticancer Drug Screen. Data for the rad52 strain (AID 147);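 also: 0% = growth of vehicle-treated control cultures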; conditions: S. cerevisiae rad52 mutant growth inhibition, stronger effect = higher value
How it was run: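 Inhibition of yeast growth, referenced to vehicle controls, was the measured output for a strain with defective DNA damage repair.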

[7] = NCI Yeast Anticancer Drug Screen. Data for the wt1 strain (AID 149);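 also: 0% = growth of vehicle-treated wt1 cultures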; conditions: S. cerevisiae wt1 strain (SPY 50644) growth inhibition, stronger effect = higher value
How it was run: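 Readout: yeast growth inhibition, normalised to vehicle controls, in the wt1 strain exposed to test compounds.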

[8] = NCI Yeast Anticancer Drug Screen. Data for the rad50EPP+ strain (AID 151);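 also: 0% = growth of vehicle-treated control cultures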; conditions: S. cerevisiae rad50 mutant strain, stronger effect = higher value
How it was run: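 Genetically defined yeast (rad50EPP+, DNA damage repair alteration) is grown with compound, and inhibition of growth is expressed relative to vehicle-treated controls.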

[9] = NCI Yeast Anticancer Drug Screen. Data for the mgt1 strain (AID 153); conditions: S. cerevisiae mgt1 mutant growth inhibition, stronger effect = higher value
How it was run: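 In the mgt1 strain, test compounds were added and growth inhibition was determined relative to vehicle-treated controls.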

[10] = NCI Yeast Anticancer Drug Screen. Data for the rad50 strain (AID 155);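 also: 0% = growth of vehicle-only cultures of the same strain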; conditions: S. cerevisiae rad50 strain growth inhibition, stronger effect = higher value
How it was run: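 Compounds were tested on a yeast strain with an engineered DNA damage repair alteration; the reported value is growth inhibition normalised to vehicle treatment.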

[11] = NCI Yeast Anticancer Drug Screen. Data for the mec2-1 strain (AID 157); conditions: S. cerevisiae mec2-1 strain, stronger effect = higher value
How it was run: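 Each compound was tested on mec2-1 yeast, a strain altered in DNA damage repair or cell cycle control. Growth inhibition is reported relative to vehicle.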

[12] = NCI Yeast Anticancer Drug Screen. Data for the rad14 strain (AID 159);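 also: 0% = growth of vehicle-treated control cultures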; conditions: S. cerevisiae rad14 strain growth inhibition, stronger effect = higher value
How it was run: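 Compound-treated yeast with a defined DNA-repair lesion; growth inhibition normalised to vehicle-treated cultures.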

[13] = NCI Yeast Anticancer Drug Screen. Data for the sgs1 mgt1 strain (AID 161);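 also: 0% = growth of cultures given vehicle only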; conditions: S. cerevisiae sgs1 mgt1 strain, stronger effect = higher value
How it was run: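 Genetically altered yeast, compound exposure, growth inhibition relative to vehicle.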

[14] = NCI Yeast Anticancer Drug Screen. Data for the CLN2oe strain (AID 163);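 also: 0% = growth of vehicle-only control cultures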; conditions: S. cerevisiae CLN2oe strain, stronger effect = higher value
How it was run: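 First, the altered yeast strain was treated with each compound; second, its growth was measured; finally, inhibition was derived by comparison with vehicle controls.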

[15] = NCI Yeast Anticancer Drug Screen. Data for the cln2 rad14 strain (AID 165);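 also: 0% = growth equal to vehicle treated cultures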; conditions: S. cerevisiae cln2 rad14 strain, stronger effect = higher value
How it was run: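 Test compounds were added to cln2 rad14 yeast cultures; inhibition of growth was then determined by comparison with vehicle treatment.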

[16] = NCI Yeast Anticancer Drug Screen. Data for the bub3 strain (AID 167); conditions: S. cerevisiae bub3 mutant strain, stronger effect = higher value
How it was run: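 Growth of a checkpoint-deficient yeast mutant is measured after compound exposure. Values represent inhibition relative to vehicle.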

[17] = at 5.0 µM (retest, dose inferred, filed as 0.5)
[18] = at 50.0 µM (retest, dose inferred, filed as 5.0)

O=[N+]([O-])c1cccc2nc3ccccc3c(NCCCn3ccnc3[N+](=O)[O-])c12
growth inhibition ([1]; at 1.2 µM): -16%
growth inhibition ([1]; at 3.7 µM): -9%
growth inhibition ([1]; at 11.0 µM): 19%
growth inhibition ([1]; at 33.0 µM): 74% (active)
growth inhibition ([1]; at 100.0 µM): 88% (active)
growth inhibition ([2]; at 1.2 µM): 17%
growth inhibition ([2]; at 3.7 µM): 33%
growth inhibition ([2]; at 11.0 µM): 47%
growth inhibition ([2]; at 33.0 µM): 75% (active)
growth inhibition ([2]; at 100.0 µM): 92% (active)
growth inhibition ([3]; at 1.2 µM): 61%
growth inhibition ([3]; at 3.7 µM): 74% (active)
growth inhibition ([3]; at 11.0 µM): 85% (active)
growth inhibition ([3]; at 33.0 µM): 90% (active)
growth inhibition ([3]; at 100.0 µM): 93% (active)
growth inhibition [4, 17]: 26%
growth inhibition [4, 18]: 98% (active)
growth inhibition ([4]; at 50.0 µM): 79.2% (active)
growth inhibition ([5]; at 1.2 µM): 90% (active)
growth inhibition ([5]; at 3.7 µM): 94% (active)
growth inhibition ([5]; at 11.0 µM): 95% (active)
growth inhibition ([5]; at 33.0 µM): 96% (active)
growth inhibition ([5]; at 100.0 µM): 96% (active)

Oc1ccc(O)c(Cc2ccccc2)c1
growth inhibition ([6]; at 1.2 µM): 21%
growth inhibition ([6]; at 3.7 µM): 48%
growth inhibition ([6]; at 11.0 µM): 89% (active)
growth inhibition ([6]; at 33.0 µM): 97% (active)
growth inhibition ([6]; at 100.0 µM): 99% (active)
growth inhibition ([7]; at 1.2 µM): 6%
growth inhibition ([7]; at 3.7 µM): 14%
growth inhibition ([7]; at 11.0 µM): 29%
growth inhibition ([7]; at 33.0 µM): 50%
growth inhibition ([7]; at 100.0 µM): 93% (active)
growth inhibition ([8]; at 1.2 µM): 56%
growth inhibition ([8]; at 3.7 µM): 88% (active)
growth inhibition ([8]; at 11.0 µM): 95% (active)
growth inhibition ([8]; at 33.0 µM): 98% (active)
growth inhibition ([8]; at 100.0 µM): 99% (active)
growth inhibition ([9]; at 1.2 µM): 4%
growth inhibition ([9]; at 3.7 µM): 13%
growth inhibition ([9]; at 11.0 µM): 37%
growth inhibition ([9]; at 33.0 µM): 78% (active)
growth inhibition ([9]; at 100.0 µM): 99% (active)
growth inhibition ([10]; at 1.2 µM): 37%
growth inhibition ([10]; at 3.7 µM): 87% (active)
growth inhibition [10, 17]: 77% (active)
growth inhibition ([10]; at 11.0 µM): 97% (active)
growth inhibition ([10]; at 33.0 µM): 99% (active)
growth inhibition [10, 18]: 97% (active)
growth inhibition ([10]; at 50.0 µM): 79.3% (active)
growth inhibition ([10]; at 100.0 µM): 99% (active)
growth inhibition ([11]; at 1.2 µM): 6%
growth inhibition ([11]; at 3.7 µM): 30%
growth inhibition [11, 17]: -9%
growth inhibition ([11]; at 11.0 µM): 75% (active)
growth inhibition ([11]; at 33.0 µM): 100% (active)
growth inhibition [11, 18]: 68%
growth inhibition ([11]; at 50.0 µM): 84.3% (active)
growth inhibition ([11]; at 100.0 µM): 100% (active)
growth inhibition ([12]; at 1.2 µM): 17%
growth inhibition ([12]; at 3.7 µM): 34%
growth inhibition ([12]; at 11.0 µM): 73% (active)
growth inhibition ([12]; at 33.0 µM): 98% (active)
growth inhibition ([12]; at 100.0 µM): 99% (active)
growth inhibition [13, 17]: -20%
growth inhibition [13, 18]: 68%
growth inhibition ([13]; at 50.0 µM): 92.5% (active)
growth inhibition ([14]; at 1.2 µM): 3%
growth inhibition ([14]; at 3.7 µM): 28%
growth inhibition ([14]; at 11.0 µM): 40%
growth inhibition ([14]; at 33.0 µM): 72% (active)
growth inhibition ([14]; at 100.0 µM): 98% (active)
growth inhibition [15, 17]: -25%
growth inhibition [15, 18]: 47%
growth inhibition ([15]; at 50.0 µM): 97.4% (active)
growth inhibition ([16]; at 1.2 µM): 8%
growth inhibition ([16]; at 3.7 µM): 25%
growth inhibition [16, 17]: -26%
growth inhibition ([16]; at 11.0 µM): 63%
growth inhibition ([16]; at 33.0 µM): 97% (active)
growth inhibition [16, 18]: 88% (active)
growth inhibition ([16]; at 50.0 µM): 98.3% (active)
growth inhibition ([16]; at 100.0 µM): 99% (active)
growth inhibition ([1]; at 1.2 µM): -2%
growth inhibition ([1]; at 3.7 µM): 1%
growth inhibition ([1]; at 11.0 µM): 23%
growth inhibition ([1]; at 33.0 µM): 58%
growth inhibition ([1]; at 100.0 µM): 87% (active)
growth inhibition ([2]; at 1.2 µM): 9%
growth inhibition ([2]; at 3.7 µM): 22%
growth inhibition ([2]; at 11.0 µM): 47%
growth inhibition ([2]; at 33.0 µM): 89% (active)
growth inhibition ([2]; at 100.0 µM): 98% (active)
growth inhibition ([3]; at 1.2 µM): 16%
growth inhibition ([3]; at 3.7 µM): 45%
growth inhibition ([3]; at 11.0 µM): 94% (active)
growth inhibition ([3]; at 33.0 µM): 99% (active)
growth inhibition ([3]; at 100.0 µM): 99% (active)
growth inhibition [4, 17]: 36%
growth inhibition [4, 18]: 95% (active)
growth inhibition ([4]; at 50.0 µM): 98% (active)
growth inhibition ([5]; at 1.2 µM): 27%
growth inhibition ([5]; at 3.7 µM): 52%
growth inhibition ([5]; at 11.0 µM): 87% (active)
growth inhibition ([5]; at 33.0 µM): 97% (active)
growth inhibition ([5]; at 100.0 µM): 99% (active)
